The text below walks through data of PubChem BioAssay (NCI).

Values joined by “and” are separate entries in the source; they are usually repeats but may differ in a detail not shown here. Equal values may be shown once. Compounds without any hit were thinned out: in the full panel of roughly 83,000, 20% have a hit.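 Activity criterion: percent growth below 10, measured after cells in 96-well plates were exposed to a single compound concentration for 48 hours.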 Active and inactive are the calls of the source.

The assay relates to HL-60(TB) leukemia. Briefly: NCI-60 one-dose screen, 48 h (100 = growth as untreated, 0 = no growth, -100 = all killed). The note with it: 10 µM unless noted.
As to `COc1ccc(/C=C/C(=O)c2ccc(OC)c(OC)c2)cc1O`, the growth was 81.5% (inactive).

Take `COc1ccc2c(c1)CCCC21C(=O)Nc2ccccc21` (centres undefined): the growth was 88% (inactive).

Consider `CCOC(=O)c1nn(C2CCCCO2)c2ccc(NC(=O)CN3CCOCC3)cc12` (centres undefined), for which the growth is 97% (inactive).

On to `COc1cc(-c2nc(/C=C3/C(=O)Nc4ccccc43)c3ccccn23)cc(OC)c1OC`, for which the growth was 89.6% (inactive).

On to `CCN1CCOC1C(C)C` (centres undefined), for which the growth is 90% (inactive).

As to `CO/N=C(/C)c1ccc(NC(=O)CSc2nnc(-c3ccncc3)n2-c2ccccc2)cc1`, the growth was 86% (inactive).

Take `COC(=O)[C@H]1CCCN1C(=O)C1CCCN1C(=O)[C@@H](Cc1ccccc1)NC(=S)Nc1cc(C(F)(F)F)cc(C(F)(F)F)c1` (some centres undefined): the growth is 112% (inactive) and 58.9% (inactive).

Consider `Cc1c(C(=O)NCc2ccccc2)[n+](=O)c2cc(F)ccc2n1[O-]`, for which the growth is 189% (inactive).

With `CC[C@]12C=CCN3CC[C@@]4(c5ccc(OC)cc5N(C)[C@H]4[C@@](O)(C(=O)OC)[C@@H]1OC(=O)CCC(=O)N[C@H](Cc1c[nH]c4ccccc14)C(=O)OC)[C@@H]32`, the growth is -25% [100 µM] (active).

For the molecule `CCCOCC(O)CNCCN` (centres undefined), the growth is 99.8% (inactive).

With `COc1ccc([C@H]2[C@@H](F)C(=O)N2c2cc(OC)c(OC)c(OC)c2)cc1F`, the growth was -14.7% (active).

For the molecule `COc1cc(C(=O)n2nc(-c3cc(OC)c(OC)c(OC)c3)nc2N)cc(OC)c1OC`, the growth was 67.7% (inactive).

In the case of `COc1ccc(-c2[nH]nc(N)c2-c2cc(OC)c(OC)c(OC)c2)cc1`, the growth was -34.9% (active).

In the case of `CCCCCCCCCCCCCCCCCCOc1cccc(CCOP(=O)(O)OCC[N+](C)(C)C)c1`, the growth was 73.4% (inactive).

Consider `CN1CCN(C(=O)[C@]23CCC(C)(C)C[C@@H]2C2=CC[C@@H]4[C@@]5(C)Cc6c([nH]c7ccccc67)C(C)(C)[C@@H]5CC[C@@]4(C)[C@]2(C)CC3)CC1`, for which the growth was 76.7% (inactive).

Regarding `CC[N+](CC)=c1cc2oc3cc(N(C)C)ccc3nc-2cc1C`, the growth is -8.38% (active).

As to `ClC(Cl)c1nc(-c2cccnc2)n2nc(-c3ccccc3)cc2n1`, the growth was 14.2% (inactive).

Regarding `CNC(=O)c1cc(Oc2ccc(NC(=O)Nc3ccc(Cl)c(C(F)(F)F)c3)cc2)ccn1`, the growth is -35.3% (active) and 23.3% (inactive).

For `CCNc1ncnc2[nH]ncc12`, the growth is 95.7% (inactive).

For `C[C@@H]1[C@H]2[C@H](C=C3[C@@H]4CC[C@H]5Cc6nc7c(nc6C[C@]5(C)[C@H]4C[C@@H](O)[C@@]32C)C[C@@H]2CC[C@H]3C4=C[C@@H]5O[C@@]6(CC[C@](C)(CO)O6)[C@@H](C)[C@@]5(O)[C@@]4(C)[C@H](O)C[C@@H]3[C@@]2(C)C7)O[C@]12CCC(C)(C)O2`, the growth was 4.6% (active).

Turning to `C[C@]12CC[C@@H]3c4ccc(O)cc4CC[C@H]3[C@@H]1C[C@H](O)[C@@H]2O`, the growth is 112% (inactive).

Regarding `N#Cc1ccc(/C=C/C(=O)c2ccccc2)cc1`, the growth was -15.6% (active) and 17.7% (inactive).

As for `Cc1ccc2oc(=O)cc(-c3nc4ccc([N+](=O)[O-])cc4[nH]3)c2c1`, the growth is 53.1% (inactive).

In the case of `COc1ccc2c(c1)[n+]([O-])c(C#N)c(NC(=O)c1ccco1)[n+]2[O-]`, the growth was 108% (inactive).

As to `NC1=NCc2nc3ccccc3c(=O)n2C1`, the growth was 90.9% (inactive).

In the case of `CCOC(=O)N1CCN(CCCCl)CC1`, the growth was 85.6% (inactive).

As to `O=c1c2cc(F)ccc2sc2c(NCCCNCCO)nc3ccc(Cl)cc3c12`, the growth was 45.4% (inactive).

Take `CNCCCNCCCCNCCCN1C(=O)c2ccc3c4c(ccc(c24)C1=O)C(=O)N(CCCNCc1ccccc1OC)C3=O`: the growth was 23% (inactive).

Consider `CCN(CC)c1cc(C)c2cc(NC(=O)c3cccc(OC)c3)ccc2n1`, for which the growth was 84.7% (inactive).

`O=C(C[C@]1(O)C(=O)Nc2ccccc21)c1cccc(C(F)(F)F)c1`: the growth is 102% (inactive).

Take `CCCCNCCC(O)c1cc2ccc(C(F)(F)F)cc2c2cc(C(F)(F)F)ccc12` (centres undefined): the growth was -62.1% (active).

Regarding `COc1cccc(C2C3=C(COC3=O)N(CCO)c3cc(OC)ccc32)c1` (centres undefined), the growth is -25.9% (active).

Regarding `Cn1c(=O)c2nc(/C=C/c3ccccc3)c(=O)[nH]c2n(C)c1=S`, the growth was 98.2% (inactive).

As for `CC1Cc2c(N(C)C)ncnc2N(C)c2ccc(O)cc21` (centres undefined), the growth is 81.1% (inactive).

For the molecule `ClCc1ccc(-c2ccc(Cn3cnc4c(Cl)nc(Cl)nc43)cc2)cc1`, the growth was -53.7% (active).

Consider `Cc1cc(S(=O)(=O)/N=C(\N)n2nc(C)c(C)c2C)c(SCc2ccccc2)cc1Cl`, for which the growth was 81.9% (inactive).

On to `Nc1ncnc2c1ncn2C1OC(CO)C(O)C1O` (centres undefined), for which the growth is 65.5% (inactive) and 84.5% (inactive) and 105% (inactive).

With `C=C(C)[C@@H]1CC[C@@]2(C(=O)O)CC[C@]3(C)C(CCC4[C@@]5(C)CCC(OS(=O)(=O)c6ccccc6)C(C)(C)C5CC[C@]43C)C12` (some centres undefined), the growth was 21.4% (inactive).

Turning to `c1cc[n+](C2c3ccccc3C([n+]3ccccc3)c3ccccc32)cc1` (centres undefined), the growth is 88.3% (inactive).
